Experimental findings from the supplement of paper PMC9801561 are described below.
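Also: biolog PM4 phosphorus and sulfur plates, tetrazolium violet dye reduction read in the OmniLog every 15 min, kinetic curves scored by DuctApe, each plate run in triplicate.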

This assay has as its system Escherichia coli Nissle 1917. Nature of the assay: DuctApe activity index of respiration/growth curve (0 no growth to 9 maximum) (index 0-9); higher = more growth / nutrient utilisation, active = 3 or more; extreme values may be limits of the assay. As to conditions: nutrient role: C-Source, carboxylic acid; incubation: 48 h, 37 °C.
In the case of `O=C(O)CC(=O)O` [Malonic acid], the DuctApe activity index is 0 (inactive).
For the molecule `O=C1CC[C@@H](C(=O)O)O1` [a-Hydroxyglutaric acid-g-Lactone], the DuctApe activity index was 0 (inactive).
Turning to `O=C(O)CO` [Glycolic acid], the DuctApe activity index was 7.67 (active).
`O=C(O)[C@@H](O)[C@H](O)[C@H](O)[C@@H](O)C(=O)O` [Mucic acid]: the DuctApe activity index was 8.33 (active).
On to `O=C(O)/C=C/C(=O)O` [Fumaric acid], for which the DuctApe activity index is 8.33 (active).
Regarding `CCCCCC(=O)O` [Caproic acid], the DuctApe activity index is 0 (inactive).
With `O=C(O)Cc1ccc(O)cc1` [p-Hydroxyphenyl Acetic acid] the figure was 0 (inactive); with `O=C(O)[C@H]1OC(O)[C@H](O)[C@@H](O)[C@H]1O` (stereo partly drawn) [D-Galacturonic acid], 9 (active); with `O=C1O[C@H]([C@@H](O)CO)[C@@H](O)[C@@H]1O` [L-Galactonic acid-g-Lactone], 9 (active).
Take `O=C(O)CCC(=O)C(=O)O` [a-Ketoglutaric acid]: the DuctApe activity index was 6.67 (active).
As for `O=C(O)CC(O)C(=O)O` (racemic) [DL-Malic acid], the DuctApe activity index is 8 (active).
